Structures are written as SMILES.

This assay can be described thus: binders from COS7 lysate, DM2A8 probe, primary screen, torsin A project, cell lysate, small-molecule microarray, fluorescence 635/667 (AID 1065). Particulars: higher = more signal, COS7 lysate expressing mutant human TOR1A.
For `CC(=O)c1ccc(C(O)C2C=CC3C(=O)NC(=O)C3N2Nc2ccc(Cl)cc2Cl)cc1` (centres undefined), the composite z-score worked out at 0.37. As to `C=CCC(OC(C)=O)[C@@H]1[C@@H](N(Cc2cccc3ccccc23)C(=O)c2ccc(C)cc2)c2cc(OCCCO)ccc2N1C(=O)c1ccc2ccccc2n1` (some centres undefined), the composite z-score worked out at 0.552.

Consider `COC(=O)[C@@H]1N=C(c2ccc(OCCCO)cc2)O[C@@H]1c1ccccc1CN=[N+]=[N-]`, for which the composite z-score was -0.744. As for `COc1ccc([Si](C)(C)[C@@H]2[C@@H](CCO)O[C@]3(C(=O)N(Cc4ccccc4)c4ccc(N5C(=O)c6ccccc6Oc6ccccc65)cc43)[C@H]2C)cc1`, the composite z-score was -0.662. In the case of `COC(=O)[C@@]1(Cc2ccc(F)cc2)[C@H]2c3cc(C(=O)N(C)C)n(CCO)c3C[C@H]2CN1C(=O)c1ccccc1`, the composite z-score was -0.311. `CC(C)(C)N1CC=CC23O[C@@H]4/C=C\CCCOC(=O)C4[C@H]2C(=O)N(CCCCCCO)[C@@H]3C1=O` (some centres undefined) gave a composite z-score of -0.342. In turn, `C=C(CCCC)C(=O)CC[C@H](OC(C)=O)c1ccccc1OCCO` gave a composite z-score of -0.0867.

Consider `COCCOC(=O)N1C(=O)[C@@]2(c3cc(C#CCC(C(=O)OC)C(=O)OC)ccc31)[C@H](C(=O)N1CCc3cc(OC)c(OC)cc3C1)[C@H]1C(=O)O[C@H](c3ccccc3)[C@H](c3ccccc3)N1[C@@H]2c1ccc(O)cc1`, for which the composite z-score was 0.731.

As for `O=C(NCCO)C1=C[C@H](Oc2ccccc2I)[C@@H](O)[C@H](NCc2ccc(F)cc2)C1`, the composite z-score turned out to be 0.917. `C=CCC(OC(C)=O)[C@@H]1[C@@H](N(Cc2cccc3ccccc23)C(=O)c2ccc(-c3ccccc3)cc2)c2cc(OCCCO)ccc2N1C(=O)c1ccc2ccccc2n1` (some centres undefined) had a composite z-score of 0.116. `COc1ccc([Si](C)(C)[C@H]2[C@H](CCO)O[C@@]3(C(=O)N(Cc4ccccc4)c4ccc(N(C=O)c5ccccc5)cc43)[C@@H]2C)cc1`: the composite z-score was determined as 0.242. In turn, `CCCC[C@H]1OB(O)C[C@H]2C1=C(C)C[C@H]1C(=O)C=CC(=O)[C@H]12` gave a composite z-score of -0.0474.

Compound `[N-]=[N+]=NCc1ccccc1[C@@H]1OC(c2ccc(OCCCO)cc2)=N[C@]1(Cc1ccccc1)C(=O)NCc1ccccc1` registered a composite z-score of -0.649. The compound `COc1ccccc1CN1C(=O)c2ccccc2[C@](Cc2ccccc2I)(C(=O)NCCCN(C)C)[C@@H]1c1ccc(CO)cc1` came in with a composite z-score of -0.501. Regarding `CCCCCCc1nc(-c2ccc(OC)nc2)cc2c1[Si](C(C)C)(C(C)C)OC2`, the composite z-score was 0.456. The value for `CC(=O)n1cc(C(O)C2C=CC3C(=O)N(c4ccccc4)C(=O)C3N2Nc2ccccc2F)c2ccccc21` (centres undefined) was 0.25; that for `COc1ccc(NN2C(C(O)c3cc(C(F)(F)F)cc(C(F)(F)F)c3)C=CC3C(=O)N(C4CCCCC4)C(=O)C32)cc1` (centres undefined) was 0.301; that for `CC1CC/C=C\[C@H]2OC34C=CCN(c5ccc(Cl)cc5)C(=O)[C@H]3N(CCCO)C(=O)[C@]4(C)C2C(=O)O1` (some centres undefined) was -1.4. The compound `O=C1NC(=O)C2C1C=CC(C(O)c1cccc(O)c1)N2Nc1ccc(Cl)cc1Cl` (centres undefined) displayed a composite z-score of 0.0528. For `CCc1cccc(NC(=O)O[C@H]2[C@H](OC(=O)Nc3ccc4c(c3)OCO4)[C@H](OC(=O)Nc3ccc4c(c3)OCO4)[C@@H](OC)O[C@@H]2CO)c1`, the composite z-score was found to be 0.052. In the case of `C[N+](C)(C)CCCCCCNC(=O)[C@@H]1C[C@@H]2C(=O)N[C@@H](Cc3ccccc3)C(=O)N2[C@@H]1c1ccc(O)cc1`, the composite z-score was 1.18. `CCN(CC)c1ccc(N2CC=CC34O[C@@H]5C=CCOC(=O)[C@@H]5[C@H]3C(=O)N(CCCO)[C@@H]4C2=O)cc1` (some centres undefined): the composite z-score was found to be 0.15. Compound `COCCCNC(=O)[C@@]1(Sc2ccc(C)cc2)CC(=O)N(C2CCCCC2)[C@@H]1c1ccc(CO)cc1I` had a composite z-score of 0.657.

With `COCCOC(=O)N1C(=O)[C@@]2(c3cc(C#CC4(O)CCCCCC4)ccc31)[C@H](c1ccc(OCCO)cc1)N1[C@H](c3ccccc3)[C@H](c3ccccc3)OC(=O)[C@H]1[C@@H]2C(=O)N1CCCCCCC1`, the composite z-score worked out at 0.437.

In the case of `C=CC[C@@]12N=C(c3ccc(OCCCO)cc3)O[C@@H]1c1ccccc1N(Cc1ccccc1)C2=O`, the composite z-score came to 1.43. Compound `C=C(CCCC)/C(=C/C[C@H](OC(C)=O)c1cccc(OCCO)c1)c1cc(C(=O)OC)ccc1OC` showed a composite z-score of -0.325. `O=c1cccc(-c2ccccc2C(F)(F)F)o1` came in with a composite z-score of -0.0924. Then `COC(=O)[C@@]1(Cc2ccc(OC)cc2)[C@H]2c3cc(C(=O)N4CCCC4)n(CCc4ccc(OC)c(Br)c4)c3C[C@H]2CN1C(=O)c1ccccc1`, with -0.116; and `COc1ccc(CCNC(=O)[C@@H]2c3ccccc3C(=O)N(CC34CC5CC(CC(C5)C3)C4)[C@H]2c2ccc(CO)cc2)cc1`, with 0.0668.

The record behind these values is PubChem BioAssay.
